KCNQ2 pot: KCNQ2 (rat) channel potentiation | O88943 | CHO-K1 KCNQ2, FluxOR thallium flux fluorescence; stronger effect = higher value | B-score at 10 µM | hit rate 0.54% among 310,000 | AID 2239;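 active means fluorescence ratio B-score at least 3 SD of library B-scores, with initial fluorescence B-score within 3 of them, cut at about 5.3 in these data; same plate scores as AID 2156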;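 further: B-score of peak minus minimum over baseline fluorescence ratio after K+ and Tl+ stimulus; positive B-score means potentiation of KCNQ2 with more thallium influx and brighter signal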
KCNQ2 block: blocks the rat KCNQ2 potassium channel | hit rate 1.1% among 310,000 | O88943 | CHO-K1 KCNQ2, FluxOR thallium flux, 20 min; stronger effect = lower value | B-score at 10 µM;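 active means fluorescence ratio B-score at most minus 3 library SDs, with starting brightness B-score within 2 library SDs, cut at about -5.5 in these data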
Kir21 conf inh: confirmation of mouse Kir2.1 potassium channel inhibitors; hit rate 41% among 2,300; AID 2032; Tl flux remaining, % of negative control (stronger effect = lower value), % at 10 µM; shares compounds with KCNQ2 pot; Kir2.1-expressing cells, FluxOR thallium flux fluorescence; stronger effect = lower value;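 active means Primary-screen hit whose thallium flux fell at least 3 control SD below untreated wells in both duplicates, with normal baseline fluorescence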;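 further: 0% = blank wells without stimulus and 100% = stimulated no-compound controls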
HEK293 Tl flux: counter-screen for Kir2.1 inhibitors: effect in parental HEK293 cells. shares compounds with KCNQ2 pot. FluxOR thallium flux fluorescence; 0% = unstimulated blank wells. FluxOR signal as % of negative control (100 = no effect), % at 10 µM. hit rate 19% among 2,300. AID 2105;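 active means dye signal at least 3 control SD above or below untreated wells in both duplicates, raw fluorescence within 3, either direction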;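 further: percent is based on the flux ratio of peak minus minimum fluorescence over baseline F0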
CHO-K1 Tl ctr: counter-screen for KCNQ2 potentiators: effect in parental CHO-K1 cells; shares compounds with KCNQ2 pot; hit rate 43% among 1,200; activity increase over 3SD of controls, % at 10 µM; FluxOR thallium flux fluorescence; zero = vehicle mean+3SD, 100% = vehicle-minus-blank window;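 active means signal rise of at least 3 SD above the untreated control mean, in both duplicate wells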;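 further: counter screen of KCNQ2 potentiator hits so any rise reflects channel-independent effects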
KCNQ1 sel pot: selectivity of KCNQ2 potentiators: effect on human KCNQ1; shares compounds with KCNQ2 pot; CHO KCNQ1 stable, FluxOR thallium flux fluorescence; beyond 3SD, as % of vehicle-control signal; activation over 3SD threshold, % at 10 µM; hit rate 28% among 1,200; AID 2283;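 active means fluorescence ratio rise of at least 3 SD of vehicle wells above their mean, in both replicate wells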;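 further: 0% = vehicle mean plus 3 SD and 100% = vehicle minus unstimulated blank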
KCNQ2 pot conf: confirmation of rat KCNQ2 potassium channel potentiators. CHO-KCNQ2 cells, FluxOR thallium flux fluorescence. AID 2287. hit rate 68% among 1,200. potentiation, less the hit threshold, % at 10 µM. shares compounds with KCNQ2 pot;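 active means fluorescence ratio rising 3 SD or more over the vehicle control mean in both replicates, plus primary screen hit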;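 further: peak minus minimum thallium fluorescence divided by baseline after K/Tl stimulus; 0% = vehicle mean plus 3 SD and 100% = vehicle minus unstimulated blank difference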
Kir2-1 sel: selectivity of KCNQ2 potentiators: effect on mouse Kir2.1. shares compounds with KCNQ2 pot. HEK293 Kir2.1, FluxOR thallium flux fluorescence. hit rate 2% among 1,200. activity over 3SD threshold, % at 10 µM;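 active means fluorescence ratio rise of at least 3 SD above the vehicle-control mean, seen in both replicates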;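 further: 0% = vehicle mean plus 3 SD and 100% = vehicle minus no-stimulus blank window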
KCNQ2 W236L pot: KCNQ2 potentiators acting on retigabine-insensitive rat KCNQ2 W236L mutant; shares compounds with KCNQ2 pot; CHO KCNQ2-W236L, automated patch clamp current; AID 2558; current increase over 3SD of negative controls (%), stronger effect = higher value, % at 25 µM; hit rate 10% among 940;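 active means current increase at least 3 SD of the untreated controls above them in both duplicate recordings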
Target sequence (O88943 whole entry W236L, looked up): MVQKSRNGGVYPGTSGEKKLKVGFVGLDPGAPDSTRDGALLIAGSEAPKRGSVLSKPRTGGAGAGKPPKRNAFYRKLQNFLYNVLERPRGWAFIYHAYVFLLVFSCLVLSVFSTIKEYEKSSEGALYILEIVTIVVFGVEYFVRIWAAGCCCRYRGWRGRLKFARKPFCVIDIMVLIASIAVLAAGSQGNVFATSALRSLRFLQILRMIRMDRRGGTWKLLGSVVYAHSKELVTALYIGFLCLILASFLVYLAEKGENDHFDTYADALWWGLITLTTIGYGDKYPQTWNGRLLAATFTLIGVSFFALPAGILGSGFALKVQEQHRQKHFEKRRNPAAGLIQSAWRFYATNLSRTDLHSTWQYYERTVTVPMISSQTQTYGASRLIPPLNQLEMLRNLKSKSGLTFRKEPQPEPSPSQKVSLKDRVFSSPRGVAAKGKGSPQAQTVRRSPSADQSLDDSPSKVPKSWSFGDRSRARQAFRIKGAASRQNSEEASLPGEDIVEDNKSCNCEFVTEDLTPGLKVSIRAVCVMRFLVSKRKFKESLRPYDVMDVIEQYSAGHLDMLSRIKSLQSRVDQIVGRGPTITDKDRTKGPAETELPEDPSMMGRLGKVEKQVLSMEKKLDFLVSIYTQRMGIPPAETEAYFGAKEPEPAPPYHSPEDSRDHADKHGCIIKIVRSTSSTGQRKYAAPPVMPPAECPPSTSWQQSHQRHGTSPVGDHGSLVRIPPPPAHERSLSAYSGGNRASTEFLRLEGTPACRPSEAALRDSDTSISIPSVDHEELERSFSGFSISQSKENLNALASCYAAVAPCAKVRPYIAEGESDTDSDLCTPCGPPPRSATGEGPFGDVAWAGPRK
Numbers without * were called inactive; i = inactive; · = no result shown. Most compounds without a hit are left out; they make up all but 1.6% or so of the library.

SMILES | KCNQ2 pot | KCNQ2 block | Kir21 conf inh | HEK293 Tl flux | CHO-K1 Tl ctr | KCNQ1 sel pot | KCNQ2 pot conf | Kir2-1 sel | KCNQ2 W236L pot
CCOC(=O)C(CCCOc1cccc(CC)c1)C(=O)OCC | · | i | · | · | · | · | · | · | ·
CC(C(Sc1ccccc1N)c1ccccc1)[N+](=O)[O-] (centres undefined) | · | i | 52.0%* | i | · | · | · | · | ·
O=[N+]([O-])c1ccc(N2CCOCC2)cc1O | 1.09 | i | · | · | · | · | · | · | ·
CC(CCN1C(Nc2ccccc2)=NC[C@@H]1Cc1ccccc1)c1ccccc1 (some centres undefined) | · | i | 46.0%* | 128.5%* | · | · | · | · | ·
CCCCOc1c(Br)cc(/C=N/O)cc1OCC | · | i | 74.0%* | i | · | · | · | · | ·
Cc1ccc(S(=O)(=O)NC(CC(=O)N2CCc3ccccc32)c2ccco2)cc1 (centres undefined) | · | i | · | · | · | · | · | · | ·
Cc1ccc2c(CN3CCCCC3C)cc(=O)oc2c1C (centres undefined) | 24* | i | i | i | -3.2 | -17.8 | -26.7 | -32.1 | ·
CCOC(=O)CN1C(=O)N[C@@H](c2cccs2)C(C(C)=O)=C1C | 1.15 | i | · | · | · | · | · | · | ·
NS(=O)(=O)c1ccc(CCNC(=O)CN2CCC(Cc3ccccc3)CC2)cc1 | 0.06 | i | · | · | · | · | · | · | ·
FC(F)(F)c1cccc(Oc2nc(-c3ccccc3)nnc2C(F)(F)F)c1 | · | i | · | · | · | · | · | · | ·
Cc1ccc(S(=O)(=O)/N=C(\Sc2ccccc2)c2ccccc2)cc1 | · | i | · | · | · | · | · | · | ·
CCOC(=O)N1CCN(c2nc(-c3ccccc3)c3cc(C)ccc3n2)CC1 | · | i | · | · | · | · | · | · | ·
Cc1cc(N=Cc2cc(Br)ccc2O)no1 | 9.12* | i | i | i | -17.5 | -7.0 | 0.8* | -21.7 | i
COC(=O)C1C(O)=C(C=NCc2ccccc2)C(=O)CC1(C)C (centres undefined) | · | i | · | · | · | · | · | · | ·
CC1CCCCC1n1c(=S)[nH]c2ccccc2c1=O (centres undefined) | 6.64* | i | i | 207.5%* | 0.6* | 19.8* | 19.1* | -24.4 | i
Cc1cnc(CN(C)Cc2c(C(=O)N3CCc4ccccc4C3)nc3ccc(Cl)cn23)[nH]1 | · | i | · | · | · | · | · | · | ·
CCOC(=O)c1c(C)n(C)c2ccc(OCC(O)CNCCc3ccccc3)cc12 (centres undefined) | 0.08 | i | · | · | · | · | · | · | ·
Cc1nc2sc3c(c2c(=O)n1NC(=O)CCBr)CCCC3 | 6.61* | i | i | i | -6.7 | -3.7 | 11.3* | -35.9 | i
Cc1cc(C)c(S(=O)(=O)Nc2ccc3c(c2)CCC3)c(C)c1 | · | i | · | · | · | · | · | · | ·
CCn1c(=O)c(C(=O)NCCc2ccc(Cl)cc2)c(O)c2ccccc21 | 1.22 | i | · | · | · | · | · | · | ·
CCCc1nnc(-c2cc(OC)c(OC)c(OC)c2)o1 | · | i | · | · | · | · | · | · | ·
COc1cccc(NC(=O)c2nc(S(C)(=O)=O)ncc2Cl)c1 | · | i | 63.0%* | 64.5%* | · | · | · | · | ·
COc1cccc(NC(=O)N2CCC(N3CCCCC3)CC2)c1 | 0.14 | i | · | · | · | · | · | · | ·
COC(=O)[C@H](C)NC(=O)COc1ccccc1 | 0.29 | i | · | · | · | · | · | · | ·
CCN1C(=O)[C@@H]2[C@H](C1=O)[C@@H]1C(=O)Nc3ccccc3C(=O)N1[C@@H]2c1cccc(OC)c1 | 1.23 | i | · | · | · | · | · | · | ·
SMILES | KCNQ2 pot | KCNQ2 block | Kir21 conf inh | HEK293 Tl flux | CHO-K1 Tl ctr | KCNQ1 sel pot | KCNQ2 pot conf | Kir2-1 sel | KCNQ2 W236L pot
CCS(=O)(=O)c1nn2c(N)c(/C=C3/C=CC(=O)C(OC)=C3)c(=O)nc2s1 | · | i | · | · | · | · | · | · | ·
CC(C(=O)NCCCc1ccccc1)n1cccc1C(=O)c1ccccc1 (centres undefined) | · | i | 64.5%* | i | · | · | · | · | ·
Cc1ccc(C(=O)Nc2cccc3ccccc23)cc1 | 0.99 | i | · | · | · | · | · | · | ·
O=C(Nc1ccccc1)C(Cl)C(=O)c1ccccc1 (centres undefined) | · | i | 66.5%* | 70.0%* | · | · | · | · | ·
COc1cc(Cl)c(C)cc1NC(=O)CC1CCCC1 | 5.79* | i | i | i | -9.0 | -17.8 | 24.2* | -31.8 | i
N=c1c2c(-c3ccccc3)c(-c3ccccc3)n(Cc3ccco3)c2ncn1Cc1ccccc1 | -5.91 | -5.91* | 65.0%* | i | · | · | · | · | ·
O=C(Nc1ccc([N+](=O)[O-])cn1)c1cc(-c2cccc(Br)c2)nc2ccccc12 | · | i | · | · | · | · | · | · | ·
COc1cc(OC)cc(-c2nnc(Nc3nc4c(F)cccc4s3)o2)c1 | 3.3 | i | · | · | · | · | · | · | ·
COc1ccc(-c2c(C(F)(F)F)[nH]n3c(=O)cc(-c4ccccc4)nc23)cc1 | 15.3* | i | i | 225.0%* | -18.4 | 65.5* | 49.3* | -31.1 | i
Cc1cccc(OCC(O)Cn2c(-n3nc(C)cc3C)nc3c2c(=O)[nH]c(=O)n3C)c1 (centres undefined) | 0.74 | i | · | · | · | · | · | · | ·
CCNC(=S)Nc1nc2c(cc1C(=O)OCC)CCCC2 | 5.49* | i | i | 147.5%* | 7.6* | -18.7 | -2.2 | -29.5 | i
N#Cc1ccccc1N=C1CCCN1Cc1ccccc1 | · | i | · | · | · | · | · | · | ·
O=C(Cc1ccc(Cl)c(Cl)c1)NC1CCCCCC1 | 7.21* | i | i | i | -1.1 | 0.5* | 0.8* | -32.8 | i
CN1CCN(CCCNC(=O)CCCOc2cc(=O)n(C)c3ccccc23)CC1 | 1.14 | i | · | · | · | · | · | · | ·
COc1ccc2c(C)cc(SCC#N)nc2c1 | · | i | · | · | · | · | · | · | ·
O=C(COC(=O)CCc1c[nH]c2ccccc12)NCc1ccccc1 | · | i | · | · | · | · | · | · | ·
Fc1ccc(CNCCC(Cc2ccccc2)c2ccco2)cc1 (centres undefined) | · | i | 17.5%* | 70.5%* | · | · | · | · | ·
Cc1sc2ncnc(Sc3ccccc3C(=O)O)c2c1C | 1.24 | i | · | · | · | · | · | · | ·
O=C(c1ccco1)n1nc(-c2ccccc2)nc1NCc1ccco1 | 0.1 | i | · | · | · | · | · | · | ·
Cc1csc(NC(=O)CCn2c(=O)oc3ccccc32)n1 | · | i | · | · | · | · | · | · | ·

Assay outcomes as filed in PubChem.
